Test results: the supplement of paper PMC6555819

Experiments:
Assay in all cases: PBM binding z-score (relative to random genomic background probes); higher = stronger binding; sequences stand for … in GC…GCGATTGACAGCGTAGAATGAAGG
[1] = tested on: PPARg:RXRa DBDmut IVT, anti-RXR (DBD mutation: RXRa K156A/R161A, NR concentration 270 nM, RXRa partner concentration 90 nM)
In short: (§1)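 Binding z-scores were set against random background probes. The data came from custom Agilent 4×180K protein-binding microarrays carrying double-stranded probes with 34-nt variable regions, incubated 1 h with ligand-free nuclear receptor dimers. Partner-specific antibodies detected binding, and scanned fluorescence was regression-normalized.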

[2] = tested on: PPARg:RXRa IVT, anti-PPARg (NR concentration 270 nM, RXRa partner concentration 90 nM)
In short: as §1

[3] = tested on: PPARg DBDmut:RXRa IVT, anti-PPARg (DBD mutation: PPARg1 K132A/R137A, NR concentration 270 nM, RXRa partner concentration 90 nM)
In short: as §1

[4] = tested on: PPARg DBDmut IVT, anti-PPARg (DBD mutation: PPARg1 K132A/R137A, NR concentration 270 nM)
In short: as §1

[5] = tested on: PPARg homodimer (NR concentration 180 nM)
In short: as §1

[6] = tested on: PXR:RXRa (NR concentration 270 nM, RXRa partner concentration 90 nM)
In short: as §1

[7] = tested on: PXR homodimer (NR concentration 270 nM)
In short: as §1

[8] = tested on: RARa:RXR (NR concentration 270 nM, RXRa partner concentration 90 nM)
In short: as §1

[9] = tested on: RARa homodimer (NR concentration 270 nM)
In short: as §1

[10] = tested on: RARb homodimer (NR concentration 270 nM)
In short: as §1

[11] = tested on: RARg:RXRa (NR concentration 270 nM, RXRa partner concentration 90 nM)
In short: as §1

[12] = tested on: RARg homodimer (NR concentration 270 nM)
In short: as §1

[13] = tested on: RXRa DBDmut IVT, anti-RXR (DBD mutation: RXRa K156A/R161A, NR concentration 90 nM)
In short: as §1

[14] = tested on: RXRa homodimer (NR concentration 180 nM)
In short: as §1

[15] = tested on: THRa:RXRa (NR concentration 90 nM, RXRa partner concentration 90 nM)
In short: as §1

[16] = tested on: THRa homodimer (NR concentration 90 nM)
In short: as §1

[17] = tested on: VDR:RXRa (NR concentration 270 nM, RXRa partner concentration 90 nM)
In short: as §1

[18] = tested on: VDR homodimer (NR concentration 270 nM)
In short: as §1

Sequence	PBM binding z-score [1]	PBM binding z-score [2]	PBM binding z-score [3]	PBM binding z-score [4]	PBM binding z-score [5]	PBM binding z-score [6]	PBM binding z-score [7]	PBM binding z-score [8]	PBM binding z-score [9]	PBM binding z-score [10]	PBM binding z-score [11]	PBM binding z-score [12]	PBM binding z-score [13]	PBM binding z-score [14]	PBM binding z-score [15]	PBM binding z-score [16]	PBM binding z-score [17]	PBM binding z-score [18]
CGTTCAAGGTCATAGGAGGTCAGTGAAGACAGAT	3.95	5.26	1.34	2.03	5.42	6.86	5.84	6.33	3.73	5.77	7.11	7.22	4.47	6.46	5.23	3.63	6.67	5.25
CCTACTGGGCCAAAAATGTCATTGATGCCGATAA	2.92	2.47	-0.355	-0.43	-0.472	-0.383	-0.24	-0.612	0.0407	-0.0192	-0.247	0.087	-0.297	-0.234	-0.288	-0.816		-0.383
TAGCCTAGGACATGCGGGCCAGTATAGTGTCGGC	-0.985	-0.448	-1.11	-0.53	-1.04	-0.867	-0.905	-0.797	-0.552	-0.329	-0.38	0.0739	-1.32	-0.25	0.348	-0.342		-1.08
AATACAGGATCACTAGGCCAGAGTAGGTACGAAT	0.409	1.29	1.21	0.197	0.314	-0.236	0.366	-0.456	0.395	0.388	0.343	0.495	-0.317	0.367	-0.0476	-0.262		0.0243
TTACCAAGGTGAAAGGTCGTTGAAGCACGCCTTG	2.63	5.39	0.668	-0.186	1.84	4.44	0.41	6.52	-0.363	2.64	4.3	2	0.879	5.84	3.57	0.624	3.42	1.29
GATACAGAGTCAGCTAGAGGCCAGAGTATGGAAA	-0.664	-0.657	-0.407	-0.534	-0.64	-0.537	-0.489	-0.487	-0.438	-0.00482	0.958	0.249	-0.732	-0.0704	-0.305	-1.05		-0.0123
CGTCAAAGTTCAAGTTAACGTAACAGAAAGCAGC	0.502	2.16	0.474	0.736	3.88	4.92	4.14	3.96	2.01	4.24	5.84	6.77	4.89	5.38	2.3	-0.142		4.05
TTATCAAGGTGAAAGGTCGTTGATGCACGCCTTG	4.86	6.15	1.25	1.43	2.37	3.99	0.766	5.9	0.465	2.42	4.25	2.44	0.854	5.89	3.44	1.19		1.54
CGTCCAAGGTCAAAGGTCAGCGAAGAGATGACGG	4.17	6.07	0.648	0.832	4.17	7.19	1.93	8.63	2.3	5.39	8.99	8.41	3.72	10.4	5.06	2.63		3.77
GCTGCTAGGTCAGGATGGTCAGCTAACGGGTACG	2.74	3.02	-0.328	-0.66	0.599	0.108	-0.722	0.555	-0.167	2.65	2.65	3.23	0.0831	1.18	1.7	0.189		0.124
CATACAGGGTCCGCTAGGCCAGAGTAGGGACGGC	-1.42	-0.128	0.386	-0.456	-0.436	-0.819	-0.353	-0.535	-0.0023	-0.0807	-0.0159	0.424	-0.419	-0.247	-0.0805	-0.241		-0.213
ACTAGTTGCTCAGCTGAGGTCACACACAATTCGG	0.944	1.76	0.496	1.18	1.91	4.3	1.44	4.26	0.561	3.77	3.37	2.72	1.09	3.6	4.23	4.94		3.14
TAGCCTAGGCCATGGGCCAGTATACCACGCGAAC	-0.977	-0.175	-0.116	-1.11	-1.27	-0.806	-1.11	-0.86	-1.48	-0.0202	-0.148	0.285	-1.69	-0.256	-0.253	-0.645		-0.837
TCTAGGAGGACACGAAGGTCAGAGCTTTCCAGAG	1.91	1.99	-0.157	-1.05	0.55	1.72	0.568	1.83	-0.482	3.47	3.15	3.8	0.842	2.01	2.61	0.635		0.851
CGAACTAGCTCAAGGACAGTGAATCTCCGCACGC	0.26	-0.559	-0.68	-0.183	-0.00792	-0.255	-0.354	-0.192	-0.143	0.214	-0.134	-0.141	0.392	-0.227	1.42	1.48		0.226
ACTAGTTGGTAAGCTGAGGTCACACACAATTCGG	0.595	1.93	1	0.246	2.25	4.72	1.85	4.42	1.2	4.01	3.45	2.93	1.25	3.57	4.52	5.19		3.29
AGTCAAAGTTCACGACGAGGTAACGTAAAGCACG	0.0759	3.83	0.65	1.24	4	5.24	2.18	5	1.23	4.35	6.88	6.88	4.21	5.95	4.41	1.36		3.96
ATCGGAAGGTCGAGGTGAGTATAGAGAAAGGGAA	0.383	1.36	0.811	0.693	1.44	1.1	0.218	1.59	0.522	2.14	2.38	2.75	0.14	2.25	2.28	0.964		0.543
TCTGCTAGGTCAGTTGGGCAGCTAACGAGCTGCC	2.07	2.7	-0.163	-0.28	0.0544	-0.242	-1.29	0.253	-1.12	1.91	2.37	3.42	0.193	0.493	1.12	-0.349		-0.821
CCTACTGGGCCAAAGGTCCTTGATTCCAATGCTC	5.03	5.07	-0.487	-1.06	0.826	-0.225	-0.792	0.089	-0.831	0.379	0.102	-0.124	-0.459	0.121	-0.00931	-0.139		-0.217
CAAAATAGGTCAAGGTCAAAGTCGGTTTGTGCCA	7.7	8.26	1.72	1.63	4.28	5.51	2.04	5.42	1.28	5.46	6.53	7.1	2.89	6.48	4.48	3.55		3.72
CCTACTGGGCGAAGGTCATTGATCAGTCAAAGCA	0.342	2.33	-1.21	-0.935	2.36	3.04	0.36	3.75	-0.327	3.08	3.7	2.52	0.409	2.97	2.2	-0.298		1.33
ACAGACAGGTGAGTGAAGGTCACTCAGCTGGACG	0.842	2.27	0.253	0.153	1.49	3.66	0.106	2.82	0.0123	3.64	3.32	3.72	-0.197	2.89	3.41	0.198		0.819
CGTCAAAGTTCTAGGTAACGTAACAGAAAGCAGC	1.41	1.83	0.454	0.457	0.283	-0.00995	-0.093	0.103	0.866	-0.287	0.0968	0.323	0.31	0.135	0.719	0.349		-0.0157
CGTCAAAGTTCAACTAAGTTAACGTAAAGCACGC	0.764	1.89	1.94	1.78	2.97	6.14	5.97	4.09	2.57	4.02	5.7	6.78	4.7	5.2	4.32	0.349		3.74
CGTCAAAGTTCAAGGTTACGTAACAGAAAGCAGC	0.998	2.75	1.55	1.22	2.53	4.66	2.48	4.11	1.38	4.45	5.57	6.33	4.73	4.85	3.43	1.33		3.55
CTCGAAAGGTCGGTTGAGGTGAGTAAACGGATAA	-0.271	0.901	0.0903	-0.255	0.98	3	0.167	2.19	0.141	2.42	2.86	2.8	0.85	2.46	4.97	1.19		0.238
CCTCGGAGGACAGAAGGTCAGATCTGTCCGCTTT	0.207	-0.0702	-0.934	-1.55	1.35	1.65	-0.42	1.98	0.321	3.49	3.26	3.53	0.421	2.01	2.25	0.0201		0.21
